Test results published in PubChem BioAssay (NCI).
About 79,000 compounds went through this panel and 15% of them were active in at least one assay; those are over-represented in the sample as a whole. No stated cut-off is given here; in the data, active means growth inhibition above about 70%; inactive means the rest.

Assays:
[1] = NCI Yeast Anticancer Drug Screen. Data for the rad50 strain (AID 155);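 further: 0% = growth of vehicle-only cultures of the same strain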; conditions: S. cerevisiae rad50 strain growth inhibition; at 50.0 µM; active compounds read high
Procedure, shortened: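 Inhibition values express reduced yeast growth in compound-treated cultures relative to vehicle-treated controls.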

[2] = NCI Yeast Anticancer Drug Screen. Data for the mec2-1 strain (AID 157); conditions: S. cerevisiae mec2-1 strain, at 50.0 µM, active compounds read high
Procedure, shortened: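 Growth inhibition is read against vehicle-treated controls after compound exposure of the mec2-1 yeast strain, which is defective in DNA damage repair or cell cycle control.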

[3] = NCI Yeast Anticancer Drug Screen. Data for the sgs1 mgt1 strain (AID 161);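 further: 0% = growth of cultures given vehicle only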; conditions: S. cerevisiae sgs1 mgt1 strain, at 50.0 µM, active compounds read high
Procedure, shortened: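 Growth of a repair-deficient yeast mutant was monitored after compound treatment and expressed as inhibition relative to vehicle-treated cultures.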

[4] = NCI Yeast Anticancer Drug Screen. Data for the cln2 rad14 strain (AID 165);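 further: 0% = growth equal to vehicle treated cultures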; conditions: S. cerevisiae cln2 rad14 strain, at 50.0 µM, active compounds read high
Procedure, shortened: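 Growth inhibition, relative to vehicle-treated controls, is the read-out. The test organism is a yeast strain with defined genetic alterations, cln2 rad14.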

[5] = NCI Yeast Anticancer Drug Screen. Data for the bub3 strain (AID 167); conditions: S. cerevisiae bub3 mutant strain, at 50.0 µM, active compounds read high
Procedure, shortened: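 Steps: expose the mutant yeast strain to compound; grow alongside vehicle-treated cultures; measure growth; express inhibition against the vehicle cultures.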

[6] = NCI Yeast Anticancer Drug Screen. Data for the mlh1 rad18 strain (AID 175); conditions: S. cerevisiae mlh1 rad18 strain growth inhibition; at 50.0 µM; active compounds read high
Procedure, shortened: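 Cells of a genetically altered yeast strain, deficient in DNA damage repair, were treated with compound. Their growth was then compared with that of vehicle-treated cultures to give inhibition.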

Measured: growth inhibition

CC(O)CCC(C)O (stereo unspecified)
inactive: [1] -19.1% | [2] -24.2% | [3] -4.5% | [4] -4.95% | [5] 1.85% | [6] 10.2%

Nc1ccc2ncc(NCc3ccc(F)cc3)nc2c1
inactive: [1] -4% | [2] -25.9% | [3] -25.6% | [4] 18.1% | [5] 3.4% | [6] 5.15%

Oc1cccc2c1N1CCN2CC1
inactive: [1] -2.15% | [2] 2.55% | [3] 11.2% | [4] 4.85% | [5] 9.6% | [6] 10.3%

CCCCCCCCCCCCCCCCOc1cccc(/C(=N/NS(C)(=O)=O)N2CCCCC2)c1
inactive: [1] -16.1% | [2] -30.6% | [3] -8.3% | [4] 1.75% | [5] -16.8% | [6] -5.5%

CCOC(=O)CCC(NC(=O)c1ccc(Nc2nc3cc(C(F)(F)F)ccc3nc2-c2ccccc2)cc1)C(=O)OCC (stereo unspecified)
inactive: [1] 12.9% | [2] 2.7% | [3] 12.1% | [4] 3.9% | [5] -5.35% | [6] -37.1%

C=C1CC[N+]2(CCCC)CCCC12 (stereo unspecified)
inactive: [1] 4.85% | [2] 29.2% | [3] 16.2% | [4] -4.1% | [5] 41.6% | [6] 1%

O=C1C=C(c2ccccc2)C(c2ccccc2)=C1
inactive: [1] 23.6% | [2] 2.8% | [3] -5.2% | [4] 30.1% | [5] -5.6% | [6] 11.1%

CC/C(C)=N\NC(N)=O
inactive: [1] 6.85% | [2] 6.7% | [3] -29.7% | [4] -16.1% | [5] 0.1% | [6] 6.9%

CNCCC(=O)C1CCC(OC)CC1 (stereo unspecified)
inactive: [1] 26.2% | [2] -3% | [3] 2.1% | [4] -49.5% | [5] 5.45% | [6] -8.45%

CC1=CC(=O)C(CN(C)C)(CN(C)C)C(C)(C)C1
inactive: [1] 4.85% | [2] 9.35% | [3] 7.65% | [4] 0.25% | [5] -1.65% | [6] 13.1%

CCCCCCCCCCCCCCCOc1ccc2ccccc2c1
inactive: [1] -11.4% | [2] 8.2% | [3] -5.8% | [4] -27.7% | [5] -7.05% | [6] -35.1%

O=c1ccc2c(-c3ccccc3S(=O)(=O)O)c3ccc(O)c(O)c3oc-2c1O
inactive: [1] 3.45% | [2] 13.3% | [3] -4.4% | [4] 11% | [5] 15.6% | [6] 4.4%

OC1=CC(C2CCCCC2)CC(O)=C1 (stereo unspecified)
inactive: [1] 2.95% | [2] -0.65% | [3] -4.75% | [4] -7.9% | [5] -59.5% | [6] -17.1%

Cc1cc(=O)c2cccc(-c3ccccc3)c2[nH]1
inactive: [1] 19.5% | [2] 1.25% | [3] 1.15% | [4] -30.9% | [5] -12.9% | [6] 22.2%

O=c1c(O)c(-c2cccnc2)oc2ccc(Cl)cc12
inactive: [1] -2.1% | [2] 17.8% | [3] 12.8% | [4] 21.6% | [5] 16.7% | [6] 0.4%

C[C@@H]1C(N2CCCC2)=CC(=O)OC1c1ccccc1 (stereo partly specified)
inactive: [1] -3.65% | [2] -11.1% | [3] 11.3% | [4] -6.4% | [5] -1.3% | [6] 1.95%

O=c1c2ccccc2nc(-c2ccccc2)n1NC(=S)Nc1cccc(Cl)c1
inactive: [1] 7.45% | [2] -27.1% | [3] 3.65% | [4] -71.7% | [5] 28.7% | [6] 0.55%

O=c1[nH]cc(COCC(O)CO)c(=O)[nH]1 (stereo unspecified)
inactive: [1] -27% | [2] -10.7% | [3] -43.9% | [4] 3.95% | [5] -29.9% | [6] -23.7%

Nc1ncnc(Nc2ccc(S(=O)(=O)O)cc2)n1
inactive: [1] -35.9% | [2] -32.6% | [3] -31.1% | [4] -1.25% | [5] -34.9% | [6] -27.2%

Oc1cc(CN2CCOCC2)c(O)c(CN2CCOCC2)c1
inactive: [1] 14.7% | [2] 8.95% | [3] 21.1% | [4] 20% | [5] 7.7% | [6] 24.6%

Cc1ccc(C(=O)Nc2ccc3c(c2)Cc2ccccc2-3)cc1
inactive: [1] -19.3% | [2] -23.6% | [3] -7.45% | [4] -5% | [5] -20.6% | [6] -10.8%
